From PubChem
Tau ThT inhib – inhibitors of human tau fibril formation, thioflavin T binding | P10636 | recombinant tau K18 P301L, heparin-induced fibrillization, ThT fluorescence | Potency, µM (highest dose often 57.4 µM), actives largely listed as inhibitors | hit rate 2.1% among 270,000; also: nearly all actives have a fitted effect of over 55% in size
Target sequence (P10636 561-689 P618L limits assumed): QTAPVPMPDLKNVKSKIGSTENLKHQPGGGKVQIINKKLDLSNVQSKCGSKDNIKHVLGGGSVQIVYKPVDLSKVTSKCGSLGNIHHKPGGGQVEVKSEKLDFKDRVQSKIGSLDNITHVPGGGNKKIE
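Recombinant human tau K18 fragment […] carrying P301L, 15 uM unlabeled plus 0.24 uM Alexa 594-labeled, was fibrillized with 20 uM heparin in 100 mM sodium acetate pH 7 for 6 hr at 37 C; 30 uM ThT fluorescence read after 1 hr.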
HTT cytoprotect – protects HTT-Q103 PC12 cells, measured by ATP; Potency, µM (doses to about 56.4 µM), actives largely listed as activators; hit rate 0.14% among 230,000; PC12 HTT-Q103 induced, cytoprotection, ATP luminescence, 40 h; also: nearly all actives have a fitted effect of over 45% in size
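PC12 cells stably carrying ecdysone-inducible Htt exon 1 (Q103)–GFP were induced with 100 nM tebufenozide (final) alongside library compounds in a dose series. Cytoprotection was scored as retained ATP by ATPlite luminescence.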
Tau fibril FP – tau fibrillization inhibition (FP). P10636. K18 P301L tau heparin fibrillization, Alexa594 FP, 6 h. Potency, µM (titrated, usually from 57.7 µM), usual class: inhibitors. hit rate 0.39% among 280,000; also: nearly all actives have a fitted effect of over 55% in size
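Heparin (20 uM) drove fibril formation of recombinant tau K18 P301L, 15 uM unlabeled with 0.24 uM Alexa 594 label, for 6 hr at 37 C in 100 mM sodium acetate pH 7. Fluorescence polarization (555/632 nm) read 1 hr after 30 uM ThT.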
Tau fluor counter – counter-screen for tau fibril formation inhibitors. AID 1463. tau K18 P301L Alexa594 fluorescence, heparin fibrillization. Potency, µM (highest dose often 57.7 µM). hit rate 0.93% among 280,000; also: nearly all actives have a fitted effect of over 55% in size
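Human tau K18 P301L (15 uM unlabeled, 0.24 uM Alexa 594-labeled) in 100 mM sodium acetate pH 7 with 20 uM heparin, 6 hr at 37 C. ThT 30 uM added, 1 hr ambient; Alexa 594 FP and total fluorescence read at 555/632 nm.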
HttQ103 aggreg – reduces HttQ103-GFP aggregates in PC12 cells | Potency, µM (series often up to 46.1 µM), actives largely listed as inhibitors | hit rate 1.1% among 220,000 | AID 1688 | PC12 HttQ103-GFP aggregates, Acumen cytometry, 40 h; also: nearly all actives have a fitted effect of over 60% in size
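Quantitative HTS on tebufenozide-induced (100 nM) PC12 cells stably expressing polyQ103 Huntingtin exon 1–GFP. Reduction of bright GFP aggregates, detected by laser scanning cytometry after lysis, identified actives across the titration.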
A number is an active result; . = inactive; ? = inconclusive; / = not tested or not shown; ! = not active in a repeat; [ ] = another dose, or the depositor's remark. Only some compounds are listed: those with a hit (about 3.7% of all), similar ones and a draw of the others. Calls follow the shape of the dose curve; as a rule, active = well fitted curve in the direction sought with a large enough effect; inconclusive = small, poorly fitted or top-dose-only effect, or another doubt; inactive = no such curve, though single readings can be large; an effect the other way counts as inactive or inconclusive.

SMILES | Tau ThT inhib | HTT cytoprotect | Tau fibril FP | Tau fluor counter | HttQ103 aggreg
Cc1nn(-c2ccccc2)c(Cl)c1CN(C(=O)CCl)c1cccc2ccccc12 | . | .[1.9 µM] | . | . | 12.6µM
C[C@@H](CN(C)C)CN1c2ccccc2CCc2ccccc21 | / | . | / | / | .
CCc1ccccc1NC(=O)C1CCCN(c2nnc(-n3c(C)ccc3C)s2)C1 (stereo not given) | . | / | . | . | /
CC1(C)[C@@H]2CC[C@@]1(C)C(=O)C2 | . | .[1.9 µM] | . | . | .
Cn1cc(C=C2C(=O)Nc3cccnc32)c2ccccc21 | 10µM | . | . | ? | /
CCSc1nc(-c2ccccc2)nc(C(Cl)Cl)n1 | ? | .[1.9 µM] | . | . | 10µM
Cc1ccc(C(=O)C[n+]2cc(-c3ccc(C)cc3)n3c2CCCCC3)cc1 | . | . | . | . | 0.891µM
COc1ccc(NC(=O)c2ccccc2NS(=O)(=O)c2ccc(C)cc2)c([N+](=O)[O-])c1 | ? | .[10 µM] | . | ? | .
Cc1ccc(NC(=O)CNc2ccc(Cl)c(Cl)c2)cc1S(=O)(=O)N(C)C | . | .[10 µM] | . | 16µM[quencher] | .
COc1ccc(S(=O)(=O)N2CCCC2C(=O)Nc2nc3c(s2)CCCC3)cc1 (stereo not given) | . | . | . | . | .
COc1ccc(/C=C2\CCc3ccccc3C2=O)cc1Cn1nc(C)cc1C | ? | . | . | . | 25µM
Cc1cc(C)cc(OCC(=O)Nc2cccc(-c3nc4ccccc4[nH]3)c2)c1 | . | / | 22µM | 11µM[quencher] | /
COc1ccc(Br)cc1C(C[N+](=O)[O-])c1c(N)n(C)c(=O)n(C)c1=O (stereo not given) | / | .[10 µM] | . | . | 4µM
Nc1ccc2nc(-c3cc(Cl)c(N)c(Cl)c3)[nH]c2c1 | 14µM | .[1.9 µM] | . | ? | ?
COc1ccc(OCc2ccc(-c3nc(C#N)c(N4CCC(C)CC4)o3)o2)cc1 | . | / | . | ? | /
COc1ccccc1CNC(=O)C(CC(C)C)N1Cc2ccccc2C1=O (stereo not given) | . | / | . | . | /
Cc1cc2ncn(CC(=O)O)c2cc1C | / | .[10 µM] | / | / | /
COc1ccc2c(c1)CCc1sc(NC(=O)c3cccc(Br)c3)nc1-2 | ? | / | . | ? | /
O=C(O)c1nc(-c2ccccc2)[nH]c1C(=O)O | / | .[10 µM] | / | / | /
O=C(O)c1oc(C(=O)O)c(C(=O)O)c1C(=O)O | / | .[10 µM] | / | / | /
c1ccc2nc3c(nc2c1)c1ccccc1n3CCN1CCOCC1 | . | . | . | . | .
Cc1ccc2nc(CSc3nc(C)cc(C)c3C#N)[nH]c2c1 | 13µM | . | ? | ? | .
C[C@H]1C(c2ccc(F)cc2)=NN(c2ccccc2)[C@@H]1CO | ? | . | ? | 25µM[quencher] | /
NC(=O)c1cccc(-c2cc(Nc3ccc(OC(F)(F)F)cc3)ncn2)c1 | ? | .[10 µM] | 28µM | ? | .[9.22 µM]
COc1ccc(N/C=C/c2nc(SC)nnc2C)cc1 | 3.2µM | / | . | . | .
SMILES | Tau ThT inhib | HTT cytoprotect | Tau fibril FP | Tau fluor counter | HttQ103 aggreg
Cc1ccc(O)c(C(=O)CC(=O)c2cccc(F)c2)c1 | ? | .[10 µM] | . | . | 18µM
COc1cc(C2CC(=O)NC3=C2C(=O)CC(C)(C)C3)ccc1O (stereo not given) | . | ? | . | . | ?
Cn1c(NCc2c(O)ccc3ccccc23)nc2ccccc21 | ? | . | . | 18µM[quencher] | .
Cc1nn(C)c2nc(NNC(=O)Nc3cc(Cl)nc(Cl)c3)cc(C(C)C)c12 | . | / | . | ? | /
O=C1NN(c2ccccc2)C(=O)/C1=C/c1ccc(Sc2cccc3ccccc23)o1 | 13µM | .[10 µM] | ? | 14µM[quencher] | ?
COCCNc1ncnc2c1cnn2-c1ccc(Cl)cc1 | . | / | . | . | /
